From PubChem BioAssay
Active and inactive are the calls of the source.

Tests used:
[1] = E. coli DRC41 culture turbidity changes, primary screen, E. coli filamentation inducer project, strain DRC41, OD650, 48 h (AID 1152);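 further: E. coli MC1000 strain DRC41 lacking acrAB efflux pump and sulA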; details: E. coli DRC41 (acrAB sulA), higher = more signal, called active from +8 up or from −8 down
[2] = small-molecule binders of probe aLefty1, primary screen, biochemical, small-molecule microarray, 635/667 nm fluorescence (AID 1153); details: higher = more signal;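 further: score merges spot fluorescence with signal-to-noise ratio from the scanned slide images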
[3] = PSAC antagonists in infected red cells, primary screen, cell-based, P. falciparum Indochina, OD700, 1 h (AID 1154); details: P. falciparum Indochina infected RBC osmotic lysis, higher = more signal, called active from +8 up or from −8 down
[4] = PSAC antagonists in infected red cells, primary screen, cell-based, P. falciparum Indochina, OD700, 2 h (AID 1155);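 further: lysis reports solute entry through the parasite surface anion channel PSAC; channel blockers reduce lysis of infected cells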; details: P. falciparum Indochina infected erythrocytes, osmotic lysis OD700; higher = more signal, called active from +8 up or from −8 down
[5] = osmotic lysis modulators in infected erythrocytes, primary screen, PSAC antagonist project, cell-based, P. falciparum Indochina, OD700, 3 h (AID 1156); details: higher = more signal, called active from +8 up or from −8 down
[6] = PSAC antagonists in infected red cells, primary screen, cell-based, P. falciparum Indochina, OD700, 18 h (AID 1157); details: P. falciparum Indochina infected erythrocytes, osmotic lysis OD700, 18 h; higher = more signal, called active from +8 up or from −8 down
[7] = modulators of S6 phosphorylation in cells, primary screen, cell-based, A549, cytoblot, luminescence, serum-stimulated (AID 1158); details: A549 phospho-S6 cytoblot, 5 h, higher = more signal;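 further: serum-stimulated A549 lung adenocarcinoma cells; signal is phosphorylated S6 detected by cytoblot immunostaining with HRP secondary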
[8] = molecular target: NADPH oxidase 2 (Homo sapiens) (UniProt P04839); experiment: NOX2-dependent H2O2 signal modulators, primary screen, NOX inhibitor project, cell-based, HEK293-NOX2, PMA-stimulated, Amplex Red fluorescence (AID 1159); details: 45 min, higher = more signal, called active from +8 up or from −8 down; further: test concentration not given here
[9] = molecular target: NADPH oxidase 4 (Homo sapiens) (UniProt Q9NPH5); experiment: NOX4-dependent H2O2 signal modulators, primary screen, NOX inhibitor project, cell-based, HEK293-NOX4, tetracycline-induced, Amplex Red fluorescence (AID 1160); details: 45 min, higher = more signal, called active from +8 up or from −8 down
[10] = molecular target: NADPH oxidase 5 (Homo sapiens) (UniProt Q96PH1); experiment: NOX5-dependent H2O2 signal modulators, primary screen, NOX inhibitor project, cell-based, HEK293-NOX5, Amplex Red fluorescence (AID 1161); details: HEK293-NOX5, ionomycin, 45 min, higher = more signal
NADPH oxidase 5 (Homo sapiens), sequence (Q96PH1 whole entry, looked up): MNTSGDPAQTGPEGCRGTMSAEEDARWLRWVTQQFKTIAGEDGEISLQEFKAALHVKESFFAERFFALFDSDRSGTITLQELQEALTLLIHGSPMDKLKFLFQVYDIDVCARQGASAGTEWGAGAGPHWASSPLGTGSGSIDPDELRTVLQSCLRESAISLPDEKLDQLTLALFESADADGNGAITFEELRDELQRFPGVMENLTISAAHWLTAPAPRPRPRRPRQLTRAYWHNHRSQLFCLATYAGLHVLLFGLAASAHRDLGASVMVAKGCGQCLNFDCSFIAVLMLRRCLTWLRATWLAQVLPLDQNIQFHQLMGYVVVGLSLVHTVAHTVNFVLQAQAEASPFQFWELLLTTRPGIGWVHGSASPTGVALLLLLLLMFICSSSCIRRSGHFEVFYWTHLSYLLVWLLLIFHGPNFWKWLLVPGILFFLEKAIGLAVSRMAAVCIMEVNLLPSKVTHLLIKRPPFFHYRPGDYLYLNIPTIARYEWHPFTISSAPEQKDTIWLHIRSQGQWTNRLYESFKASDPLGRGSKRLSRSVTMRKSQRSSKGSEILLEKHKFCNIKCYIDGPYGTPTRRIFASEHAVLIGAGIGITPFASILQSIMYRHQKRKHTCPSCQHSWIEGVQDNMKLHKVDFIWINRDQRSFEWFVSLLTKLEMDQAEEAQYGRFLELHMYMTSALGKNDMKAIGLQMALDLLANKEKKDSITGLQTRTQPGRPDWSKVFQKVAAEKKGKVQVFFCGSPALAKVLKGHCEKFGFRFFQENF

NADPH oxidase 4 (Homo sapiens), sequence (Q9NPH5 whole entry, looked up): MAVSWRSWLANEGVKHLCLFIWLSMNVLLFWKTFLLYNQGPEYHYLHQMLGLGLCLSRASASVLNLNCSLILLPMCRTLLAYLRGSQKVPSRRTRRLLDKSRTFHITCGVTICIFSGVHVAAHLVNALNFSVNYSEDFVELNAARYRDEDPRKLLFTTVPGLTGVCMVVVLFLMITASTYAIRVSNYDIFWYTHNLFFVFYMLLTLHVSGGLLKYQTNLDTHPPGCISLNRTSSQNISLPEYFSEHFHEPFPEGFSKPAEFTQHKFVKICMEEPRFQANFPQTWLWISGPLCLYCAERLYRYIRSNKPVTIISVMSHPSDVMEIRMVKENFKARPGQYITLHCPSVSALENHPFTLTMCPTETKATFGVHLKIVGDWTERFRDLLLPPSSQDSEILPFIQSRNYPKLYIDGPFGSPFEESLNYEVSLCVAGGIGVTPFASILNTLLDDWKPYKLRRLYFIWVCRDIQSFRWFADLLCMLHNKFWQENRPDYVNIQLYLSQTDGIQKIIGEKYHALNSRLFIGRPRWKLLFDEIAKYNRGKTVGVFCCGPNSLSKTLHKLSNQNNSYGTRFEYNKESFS
NADPH oxidase 2 (Homo sapiens), sequence (P04839 whole entry, looked up): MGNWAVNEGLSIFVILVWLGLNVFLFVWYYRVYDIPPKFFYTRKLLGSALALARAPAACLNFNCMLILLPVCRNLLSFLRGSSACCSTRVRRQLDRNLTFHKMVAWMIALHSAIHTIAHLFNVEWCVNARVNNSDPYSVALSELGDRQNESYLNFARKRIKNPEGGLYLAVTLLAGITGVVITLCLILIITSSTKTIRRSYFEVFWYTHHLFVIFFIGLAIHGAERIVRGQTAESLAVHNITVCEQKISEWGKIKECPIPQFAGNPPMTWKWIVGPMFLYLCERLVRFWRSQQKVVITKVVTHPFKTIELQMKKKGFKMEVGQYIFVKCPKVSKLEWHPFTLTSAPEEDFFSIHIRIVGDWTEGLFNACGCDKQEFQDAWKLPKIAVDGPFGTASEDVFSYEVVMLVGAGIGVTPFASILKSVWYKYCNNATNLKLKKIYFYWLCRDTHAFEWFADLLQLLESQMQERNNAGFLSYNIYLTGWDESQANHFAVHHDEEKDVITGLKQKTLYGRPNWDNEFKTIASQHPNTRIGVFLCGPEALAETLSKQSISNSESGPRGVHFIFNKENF

Structure (SMILES) | z-score [1] | composite z-score [2] | z-score [3] | z-score [4] | z-score [5] | z-score [6] | z-score [7] | z-score [8] | z-score [9] | z-score [10]
COc1cc(CO)cc(I)c1O[C@H]1C=C(C(=O)NCCO)C[C@@H](N(CCc2cccc(F)c2)C(=O)CCC2CCCC2)[C@@H]1O | -0.429 (inactive) | 0.437 | 16.3 (active) | 3.94 (inactive) | 4.42 (inactive) | 1.53 (inactive) | -0.165 | 1.47 (inactive) | 0.145 (inactive) | -2.23
[N-]=[N+]=Nc1ccccc1[C@@H]1OC(c2ccc(OCCCO)cc2)=N[C@]1(CCS(=O)(=O)c1ccccc1)C(=O)N1CCCCC1 | -0.112 (inactive) | 1.12 | 30.2 (active) | 25 (active) | 1.7 (inactive) | 3.94 (inactive) | -0.174 | -1.33 (inactive) | 1.85 (inactive) | 1.52
CC(C)(C)OC(=O)CC[C@@]1(C(N)=O)N=C(c2ccc(OCCCO)cc2)O[C@@H]1c1ccccc1N=[N+]=[N-] | 1.3 (inactive) | 0.224 | 30.8 (active) | 31.3 (active) | 2.05 (inactive) | 2.73 (inactive) | -0.207 | 1.57 (inactive) | -0.154 (inactive) | -1.44
Cc1ccc(N2C(=O)c3ccccc3[C@@H](C(=O)NCC(C)C)[C@@H]2c2ccc(CO)cc2)nc1 | 0.569 (inactive) | -0.0186 | 3.15 (inactive) | 0.48 (inactive) | 1.38 (inactive) | 0.231 (inactive) | 0.0174 | -0.0277 (inactive) | 0.918 (inactive) | 0.84
O=C1C2C=CC(C(O)c3ccccn3)N(Nc3ccccc3F)C2C(=O)N1c1ccccc1 (stereo not given) | -0.882 (inactive) | -0.133 | 0.671 (inactive) | 0.571 (inactive) | 0.42 (inactive) | 1.19 (inactive) | -0.725 | -1.63 (inactive) | -3.57 (inactive) | -1.54
C=CCNC(=O)[C@H]1[C@@H]2C(=O)O[C@@H](c3ccccc3)[C@@H](c3ccccc3)N2[C@@H](c2ccc(O)cc2)[C@]12C(=O)Nc1ccc(C#Cc3ccc(OC)cc3)cc12 | -0.837 (inactive) | -0.0084 | 2.41 (inactive) | 1.05 (inactive) | -0.99 (inactive) | 0.859 (inactive) | -0.294 | 0.143 (inactive) | -2.18 (inactive) | -0.436
CCCC[C@H]1OB(O)C[C@H]2C1=C(C)Cn1c(=O)n(-c3ccccc3)c(=O)n12 | -2.02 (inactive) | -0.677 | 0.0016 (inactive) | 0.408 (inactive) | 0.393 (inactive) | 0.181 (inactive) | 0.441 | -0.59 (inactive) | -0.181 (inactive) | -0.278
O=C(NCCN1CCOCC1)[C@@H]1c2ccccc2C(=O)N(Cc2cc(F)cc(C(F)(F)F)c2)[C@H]1c1ccc(CO)cc1 | -0.61 (inactive) | -0.0492 | 3.37 (inactive) | 0.298 (inactive) | 0.884 (inactive) | 0.0839 (inactive) | -0.287 | 1.44 (inactive) | 1.12 (inactive) | 2
COC(=O)[C@@]1(Cc2ccc(OC)cc2)[C@H]2c3cc(C(=O)N(C)C)n(CCSCCO)c3C[C@H]2CN1C(=O)c1ccccc1 | -0.641 (inactive) | 0.0391 | 2.02 (inactive) | 0.0187 (inactive) | 0.453 (inactive) | 0.641 (inactive) | -0.368 | 0.393 (inactive) | 0.978 (inactive) | -0.24
CCOC(=O)C[C@H]1[C@H](OC(=O)c2cc3ccccc3oc2=O)[C@@H](NC(=O)c2ccc3ccccc3c2)c2cc(OCCCO)ccc2N1C(=O)c1ccccc1 | 0.734 (inactive) | 0.201 | 1.22 (inactive) | -1.04 (inactive) | 0.519 (inactive) | -2.59 (inactive) | 1.2 | -0.539 (inactive) | -0.928 (inactive) | 0.53
CC(=O)n1cc(C(O)C2C=CC3C(=O)N(c4ccccc4)C(=O)C3N2Nc2ccc(C#N)cc2)c2ccccc21 (stereo not given) | -0.947 (inactive) | 0.201 | 21.5 (active) | 6.32 (inactive) | 0.566 (inactive) | 1.37 (inactive) | -0.784 | -1.15 (inactive) | -4.31 (inactive) | -3.01
